Experimental data reported in PubChem BioAssay (NCI).
About 79,000 compounds went through this panel and 15% of them were active in at least one assay; those are over-represented in the sample as a whole. Active and inactive are the calls of the source. Rule as the data show it: active = growth inhibition above about 70%; inactive = the rest.

Assay: NCI Yeast Anticancer Drug Screen. Data for the rad14 strain (AID 159);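 also: 0% = growth of vehicle-treated control cultures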
Conditions: S. cerevisiae rad14 strain growth inhibition, hits give high values
Protocol: Growth inhibition of yeast strains with defined genetic alterations is measured as a screen for potential anti-cancer activity. Selected strains with alterations in DNA damage repair or cell cycle control were exposed to compounds and growth inhibition was measured relative to vehicle treated controls. The strain used in this assay is rad14

Row | Compound | growth inhibition (at 1.2 µM) | growth inhibition (at 3.7 µM) | growth inhibition (at 11.0 µM) | growth inhibition (at 33.0 µM) | growth inhibition (at 100.0 µM)
1 | O=c1c(Br)cc2c(-c3ccccc3)c3cc(Br)c(O)c(Br)c3oc-2c1Br | 2% (inactive) | 17% (inactive) | 31% (inactive) | 22% (inactive) | -4% (inactive)
2 | O=C1c2ccccc2C(=O)C1C(c1ccc(F)cc1)C1C(=O)c2ccccc2C1=O | -20% (inactive) | -20% (inactive) | -52% (inactive) | 0% (inactive) | 82% (active)
3 | Cn1c(COc2ccc(/C=N/NC(=O)CCC(=O)N/N=C/c3ccc(OCc4c[n+]5ccccc5n4C)cc3)cc2)c[n+]2ccccc12 | 0% (inactive) | -1% (inactive) | 0% (inactive) | 7% (inactive) | 97% (active)
4 | COc1cc(C(C)C(C(=O)O)C(=O)C(=O)O)cc(OC)c1OC (stereo not given) | -1% (inactive) | -2% (inactive) | 2% (inactive) | 3% (inactive) | 5% (inactive)
5 | CCCC#CCOC(=O)c1cc([N+](=O)[O-])cc([N+](=O)[O-])c1 | 0% (inactive) | 28% (inactive) | 98% (active) | 99% (active) | 99% (active)
6 | CN(C)CCC(=O)c1c[nH]c2ccccc12 | -23% (inactive) | -29% (inactive) | -9% (inactive) | -2% (inactive) | 18% (inactive)
7 | O=Cn1c2ccccc2c2ccccc21 | -32% (inactive) | -20% (inactive) | -19% (inactive) | -20% (inactive) | 25% (inactive)
8 | CCC(C)/C(C)=N/NC(N)=O (stereo not given) | -2% (inactive) | 0% (inactive) | 1% (inactive) | 0% (inactive) | 0% (inactive)
